HT1080 IDH1KD tx: kills HT-1080 cells with IDH1 knockdown. Potency, µM (doses to about 46.1 µM), for the others: top-dose activity, negative = toxicity, hits mostly cytotoxic. hit rate 2% among 360,000. HT-1080 IDH1 knockdown viability, ATP luminescence, 48 h;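 further: potency means the concentration at half of the fitted maximal effect; 0% = DMSO wells and -100% = cell-free medium wells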
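Assay cells: HT-1080 with IDH1 knockdown, 750 per well, RPMI/5% FBS. Exposure: 48 h at 37 °C following 2 h pre-incubation. Read: CellTiter-Glo luminescence; fitted concentration-response, curve class assigned.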
TDP1 cell CPT: DT40-hTDP1 cell growth loss with CPT | chicken DT40 Tdp1-/-;hTDP1 cells + 20 nM CPT, ATP luminescence, 48 h | Potency, µM (top dose mostly 46.2 µM), for the others: at the top dose activity change, negative = growth inhibition, most hits filed as inhibitors | hit rate 12% among 420,000 | AID 686979; further: potency means the concentration at half of the fitted maximal effect; nearly all actives have a fitted effect of over 55% in size
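Cell growth measured by CellTiter-Glo luminescence after a minimum 48 h, 37 C compound exposure with 20 nM CPT in Tdp1-knockout DT40 cells stably expressing hTDP1, seeded 400/well; qHTS titration format.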
HT1080-NT tox: kills 2HG-producing HT-1080-NT fibrosarcoma cells; hit rate 1.6% among 360,000; Potency, µM (series often up to 46.1 µM), for the others: at the top dose activity, negative = less viability, hits mostly cytotoxic; HT-1080-NT fibrosarcoma viability, CellTiter-Glo ATP luminescence, 48 h;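 further: NT is the 2HG producing partner of a matched IDH1 knockdown line; potency means the concentration at half of the fitted maximal effect; 0% = DMSO-treated cells and -100% = media-only wells without cells; nearly all actives have a fitted effect of over 55% in size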
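750 cells/well, RPMI + 5% FBS; 2 h settle, compound pin-transfer, 48 h at 37 degrees C. CellTiter-Glo 10 min RT, luminescence. Normalized to DMSO and media-only wells.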
TDP1 cell noCPT: qHTS for Inhibitors of human tyrosyl-DNA phosphodiesterase 1 (TDP1): qHTS in cells in absence of CPT; DT40 Tdp1-/- hTDP1 cells, no CPT, ATP luminescence, 48 h; Potency, µM (series often up to 46.2 µM), inactives show top-dose activity change, negative = growth inhibition, actives largely listed as inhibitors; hit rate 15% among 420,000; AID 686978, 2013; further: potency means the concentration at half of the fitted maximal effect; nearly all actives have a fitted effect of over 55% in size
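Stably hTDP1-transfected Tdp1-null chicken DT40 cells were treated with library compounds minus camptothecin and grown for at least 48 hr at 37 °C, after which cellular ATP was quantified by luminescence.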
IL1B secr inh: inhibitors of inflammasome signaling (IL-1 beta secretion) | THP-1 LPS/ATP IL-1B secretion, AlphaLISA, 16 h; stronger effect = lower value | activity change, % at 57.5 µM | hit rate 4.7% among 360,000; in the data active means activity change below about -50%; inconclusive means mostly about -30% to -49%
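THP-1 cells pretreated 1 hr with compounds (up to 57.5 uM final), then stimulated with LPS (250 ng/mL final) plus ATP (1.25 mM final); secreted IL-1B measured by AlphaLISA after 16 hr, decreased signal indicating inhibition.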
ELG1 DNA repair: ELG1-dependent DNA repair inhibition; HEK293T ELG1-luciferase reporter, luminescence, 16 h; DNA damage induced by 5-fluorouridine; Potency, µM (highest dose often 46.1 µM), inactives show top-dose activity change, negative = inhibition, usual class: inhibitors; AID 504467; hit rate 2.3% among 330,000; further: potency means the concentration at half of the fitted maximal effect; nearly all actives have a fitted effect of over 55% in size
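Step one: seed 2,000 cells per well. Step two: pin-transfer compound or DMSO alongside 5-fluorouridine. Step three: incubate 16 hr, 37 °C, 5% CO2. Step four: add ONE-Glo, wait 30 min, read luminescence.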
Starred values were filed as active, the others as inactive; ? = inconclusive; . = no result shown; [ ] = dose if it differs, or a comment. An excerpt weighted towards active compounds, which were near 19% of everything screened. Unless noted, the call rests on the fitted dose curve; in most records, active means well fitted curve in the direction sought with a large enough effect; inconclusive means small, poorly fitted or top-dose-only effect, or another doubt; inactive means no such curve, though single readings can be large; an effect the other way counts as inactive or inconclusive. Unless noted, on the % scale 0 is the no-effect control and ±100 the full control effect.

SMILES | HT1080 IDH1KD tx | TDP1 cell CPT | HT1080-NT tox | TDP1 cell noCPT | IL1B secr inh | ELG1 DNA repair
O=C(NCC(=O)N1CCN(S(=O)(=O)c2ccccc2C(F)(F)F)CC1)c1sc2ccccc2c1Cl | 7% | ? | 1% | 12µM* | 5 | 0%
CCc1ccccc1NC(=O)c1ccccc1Sc1ccc([N+](=O)[O-])cc1Cl | ? | ? | -9% | ? | -55* | -17%
COc1ccc(Oc2ccc(NC(=O)c3ccccc3C)cc2)cc1 | ? | ? | ? | 21µM* | ? | ?
COc1ccc(CNC(=O)Cn2ncc3c(=O)oc4ccccc4c32)c(OC)c1 | . | -26% | . | -23% | . | .
CC(NC(=O)c1cc(COc2cccc(C(F)(F)F)c2)on1)c1nccs1 (stereo not given) | 2% | -7% | 0% | ? | 3 | ?
O=C(COC(=O)c1ccc(F)cc1)Nc1cc(S(=O)(=O)N2CCOCC2)ccc1N1CCCC1 | 3% | ? | 8% | -24% | 25 | -8%
CCN1C(=O)[C@@H]2[C@@H](c3ccc(-c4ccc5c(c4)OCO5)c(OC)c3)N3CCCC[C@@]3(C(=O)OC)[C@@H]2C1=O | -2% | ? | 5% | ? | 17 | -23%
Cc1ccc(-c2cc(-c3coc4ccc(Cl)cc4c3=O)c3c(n2)-c2ccccc2OC3)cc1 | . | 6% | . | 0% | . | .
CCc1cc2cc(C)cc(C)c2nc1SCC(=O)N1CCCC1 | 2% | 29µM* | 1% | ? | 3 | -8%
CCOC(=O)C(=CNc1ccc(C(F)(F)F)cc1)C(=O)OCC | -1% | 4% | 10% | -32% | -14 | -16%
COc1ccc(C(C(=O)NC2CCCC2)N(C(=O)c2ccco2)c2cc3c(cc2C(C)=O)OCO3)cc1 (stereo not given) | 2% | 7% | 10% | -26% | 0 | 5%
O=C(CSc1nc(-c2ccco2)cc(C(F)(F)F)n1)NCCCN1CCOCC1 | -4% | 4% | 0% | -3% | -10 | 7%
Cc1ccc(-n2c(SCC(=O)N/N=C/c3c(C)nn(-c4ccccc4)c3C)nc3ccccc3c2=O)cc1 | -22% | 21µM* | -17% | ? | 6 | 23µM*
COc1ccc(Cl)cc1NC(=O)CCCn1c(C)c2cnn(-c3ccccc3)c(=O)c2c1C | . | 23µM* | . | ? | . | .
Cc1cccc(C)c1NC(=O)CNC(=O)c1cn(-c2ccccc2)nc1-c1ccccc1 | -3% | ? | 6% | ? | -1 | -7%
COc1cc(C(=O)OCC(=O)NCC2CCCCC2)ccc1OCC(C)C | 4% | ? | 7% | ? | -2 | -3%
CC1CCC(C(C)C)C(OCC(O)CNC(C)c2ccccc2)C1 (stereo not given) | ? | ? | 15µM* | 15µM* | -108* | -17%
CCCS(=O)(=O)NC(=O)C1(C)CCCN(C(=O)c2ccc(C#N)cc2)C1 (stereo not given) | ? | 0% | ? | -2% | 37 | .
COc1ccc(Nc2nc(C(C)(C)C)nc3c2nnn3Cc2ccccc2Cl)cc1OC | -1% | 18µM* | -2% | 15µM* | -6 | .
O=C(O)c1ccc(-n2ncc3c2/C(=C/c2cccc([N+](=O)[O-])c2)CC3)cc1 | 6% | 16µM* | 10% | ? | 32 | ?
CC(O)(c1cccnc1)c1nc(-c2cccc(F)c2)cs1 (stereo not given) | -13% | ? | -2% | -27% | 20 | .
COc1ccc(-c2csc3ncnc(Cl)c23)cc1 | -13% | ? | -21% | ? | -29 | 9%
N#Cc1cccc(NC(=O)c2cc(C3CCCCN3C(=O)c3ccc4c(c3)CCO4)on2)c1 (stereo not given) | 13% | ? | 12% | ? | -14 | .
Cc1cccc(-c2cc3nc4c(c(N5CCC6(CC5)OCCO6)n3n2)CCCC4)c1 | ? | -30% | 4% | -26% | 6 | .
O=[N+]([O-])c1ccc(/C=N/Nc2ncc(-c3ccccc3)cn2)cc1 | 2% | 4% | 8% | 0% | -9 | -2%
SMILES | HT1080 IDH1KD tx | TDP1 cell CPT | HT1080-NT tox | TDP1 cell noCPT | IL1B secr inh | ELG1 DNA repair
COc1cc(OC)cc(-c2sc3ccc(OC)cc3c2C#CC(C)(C)O)c1 | ? | -15% | -17% | -12% | -9 | ?
O=C(COC(=O)Cc1n[nH]c(=O)c2ccccc12)Nc1c(Cl)cccc1C(F)(F)F | 0% | -15% | -6% | -5% | -5 | 0%
O=C(NCC1CCCO1)C(c1cccs1)N(Cc1cccs1)C(=O)Cn1nnc(-c2cccs2)n1 (stereo not given) | -12% | 16µM* | -13% | 18µM* | -4 | ?
O=C(NC1CCCC1)C(c1cccs1)N(Cc1ccco1)C(=O)Cn1nnc(-c2cccs2)n1 (stereo not given) | -26% | 21µM* | -9% | ? | -20 | -9%
Cc1ccccc1CN1CC2=C(CCN(Cc3ccccc3)C2=O)N2CCN=C12 | ? | 0.58µM* | ? | 1.3µM* | -17 | .
CNC(=O)[C@@H]1C[C@H](NC2CCCCCCC2)CN1Cc1cccc(OC)c1OC | . | ? | . | -28% | . | .
COC(=O)c1ccccc1NC(=O)c1ccc2c(Cl)c3c(nc2c1)CCCC3 | . | 2% | . | 4% | . | .
C=CCNC(=S)NNC(=O)c1cccn(Cc2ccc(Cl)cc2Cl)c1=O | -21% | 16µM* | 3% | ? | 14 | -19%
O=C(COc1ccc(Cl)cc1)Nc1ncc([N+](=O)[O-])s1 | ? | 26µM* | ? | 23µM* | -22 | ?
COc1cccc(-c2cnc3c(NC=O)cc(-c4ccc(N(C)C)cc4)cn23)c1 | 18µM* | 15µM* | ? | 8.2µM* | 19 | .
Cc1ccc(S(=O)(=O)c2nnn3c2nc(NCCCN2CCCC2=O)c2ccccc23)cc1C | ? | ? | ? | -14% | -3 | ?
